Bioassay records as filed in PubChem BioAssay.
MCF10A rerep = inducers of DNA re-replication in MCF 10A breast cells | Potency, µM (highest dose often 46.1 µM), most hits filed as activators | 350,000 compounds, 2.9% hits | MCF 10A DNA re-replication, Hoechst nuclear intensity, 48 h | AID 624296; further: nearly all actives have a fitted effect of over 50% in size
HT1080 IDH1KD tx = kills HT-1080 cells with IDH1 knockdown. HT-1080 IDH1 knockdown viability, ATP luminescence, 48 h. Potency, µM (titrated, usually from 46.1 µM), most hits filed as cytotoxic. 360,000 compounds, 2% hits
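Using the IDH1-knockdown HT-1080 line run in the same batch and compound series as the NT line, viability after 48 h at 37 °C was determined by CellTiter-Glo luminescence and expressed as % activity.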
HT1080-NT tox = kills 2HG-producing HT-1080-NT fibrosarcoma cells; HT-1080-NT fibrosarcoma viability, CellTiter-Glo ATP luminescence, 48 h; 360,000 compounds, 1.6% hits; Potency, µM (doses to about 46.1 µM), most hits filed as cytotoxic; AID 686970;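 further: NT is the 2HG producing partner of a matched IDH1 knockdown line; nearly all actives have a fitted effect of over 55% in size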
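Fibrosarcoma NT cells, 750 per well in 5% FBS RPMI, were exposed to compound for 48 hours. Viability: CellTiter-Glo luminescence.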
KB-V1 cytotox = KB-V1 MDR subline cytotoxicity; KB-V1 MDR cells viability, CellTiter-Glo, 72 h; Potency, µM (highest dose often 46.1 µM), usual class: cytotoxic; 400,000 compounds, 3.4% hits; further: nearly all actives have a fitted effect of over 60% in size
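qHTS viability screen in drug-selected KB-V1 MDR cells: 72 h compound treatment at 37 degrees C, ATP luminescence end point.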
SW480 rereplic = DNA re-replication induction in SW480 cells; SW480 DNA re-replication, Hoechst DNA content imaging, 48 h; Potency, µM (top dose mostly 46.1 µM), usual class: activators; 340,000 compounds, 1.8% hits; AID 624297; further: nearly all actives have a fitted effect of over 55% in size
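Image-based DNA-content assay: after two days of treatment, nuclei were labelled with the DNA dye Hoechst and imaged, and hits were compounds raising the count of nuclei showing high fluorescence intensity.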
KB-3-1 tox = KB-3-1 parental cell cytotoxicity; 400,000 compounds, 1.4% hits; KB-3-1 viability, CellTiter-Glo ATP luminescence, 72 h; Potency, µM (series often up to 46.1 µM), usual class: cytotoxic; AID 1347075; further: nearly all actives have a fitted effect of over 60% in size
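Parental KB-3-1 adenocarcinoma cells in phenol-red-free DMEM with 10% FBS were pin-treated with compounds at several concentrations, incubated 72 h at 37 °C, and viability read by CellTiter-Glo luminescence; concentration-effect curves were fitted after normalization.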
Of the large screens only hits and unclear results are named; the others gave an inactive call. This is a sample that favours compounds with a hit; in the whole collection about 8% have one here. The call rests on the fitted dose curve; in most records, active means well fitted curve in the direction sought with a large enough effect; inconclusive means small, poorly fitted or top-dose-only effect, or another doubt; inactive means no such curve, though single readings can be large; an effect the other way counts as inactive or inconclusive.

O=C(NCC1CCOCC1)c1ccc2nc(Cc3cccc(Cl)c3)oc2c1	none
Cn1c(N)c(C(C[N+](=O)[O-])c2ccccc2Cl)c(=O)n(C)c1=O (stereo not given)	MCF10A rerep inconclusive, SW480 rereplic inconclusive
COc1cc2nc(CN(C)Cc3nc4ccccc4c(=O)[nH]3)[nH]c(=O)c2cc1OC	MCF10A rerep inconclusive, HT1080 IDH1KD tx 7.08µM, HT1080-NT tox 17.8µM, SW480 rereplic 16.4µM
O=C(CCCN1C(=O)/C(=C\c2cccs2)SC1=S)Nc1ccc(O)cc1	SW480 rereplic 20.6µM
O=C1CN(C(=O)COc2ccc(Cl)cc2)C(c2ccc(F)cc2)c2cc(Cl)ccc2N1 (stereo not given)	none (no result: MCF10A rerep, HT1080 IDH1KD tx, HT1080-NT tox, SW480 rereplic)
O=C(Cn1c(=O)n(-c2ccccc2)c(=O)c2c3c(sc21)CCCC3)Nc1cccc(F)c1	none (no result: MCF10A rerep, HT1080 IDH1KD tx, HT1080-NT tox, SW480 rereplic)
N#CCc1nc2c3c4c(sc3ncn2n1)CCCC4	KB-V1 cytotox inconclusive, KB-3-1 tox 2.3µM
C=CCOc1c(Br)cc(/C=C2\SC(=Nc3ccccc3)NC2=O)cc1OC	MCF10A rerep inconclusive
COc1cccc(/C=N/NC(=O)C[n+]2ccccc2)c1O	MCF10A rerep inconclusive, SW480 rereplic inconclusive
Cc1ccc(C)c(NC(=O)N2CCC(N3CCN(Cc4ccc(F)cc4)C(=O)C3=O)CC2)c1	none (no result: MCF10A rerep, HT1080 IDH1KD tx, HT1080-NT tox, SW480 rereplic)
Cc1onc(-c2c(F)cccc2Cl)c1C(=O)OCC(=O)c1c[nH]c2ccccc12	HT1080 IDH1KD tx inconclusive, HT1080-NT tox inconclusive
CC1CCN(C(=O)COC(=O)c2ccc([N+](=O)[O-])o2)CC1	KB-V1 cytotox inconclusive, SW480 rereplic 21µM
COc1cc(C2=NOC(C(=O)NCc3ccccn3)C2)cc(OC)c1OC (stereo not given)	MCF10A rerep inconclusive
O=C(NC1CCCCCC1)c1cc2c(=O)n3ccccc3nc2s1	MCF10A rerep 20.6µM, HT1080-NT tox inconclusive, SW480 rereplic 18.4µM
C#CCNCCS(=O)(=O)N(Cc1ccc(Br)cc1)[C@@H](C)C(=O)O	none
Cc1ccc2oc(C(=O)N(Cc3ccc(N(C)C)cc3)C3CCS(=O)(=O)C3)c(C)c2c1 (stereo not given)	none (no result: KB-V1 cytotox, KB-3-1 tox)
Cc1c(C(=O)NCc2ccc(OC(C)C)cc2)sc2ncnc(N(C)C3CCCCC3)c12	none (no result: MCF10A rerep, HT1080 IDH1KD tx, HT1080-NT tox, SW480 rereplic)
CCCC(=O)NC1=C(Cl)C(=O)c2ccccc2C1=O	MCF10A rerep inconclusive, HT1080 IDH1KD tx 7.31µM, HT1080-NT tox inconclusive, KB-V1 cytotox inconclusive, SW480 rereplic 6.51µM, KB-3-1 tox inconclusive
O=C(Cc1ccc(Br)cc1)NO	none (no result: MCF10A rerep, KB-V1 cytotox, SW480 rereplic, KB-3-1 tox)
COc1ccc(C2CC(=O)c3cc(-c4nc(-c5cccc([N+](=O)[O-])c5)cs4)c(=O)n(-c4ccccc4N)c3C2)cc1 (stereo not given)	KB-V1 cytotox inconclusive (no result: MCF10A rerep, HT1080 IDH1KD tx, HT1080-NT tox, SW480 rereplic)
O=c1cc(O)c2c([nH]1)CCC2	KB-3-1 tox inconclusive (no result: MCF10A rerep, HT1080 IDH1KD tx, HT1080-NT tox, SW480 rereplic)
CCOc1ccc(C(=O)OCC(=O)N2CCOCC2)cc1OCC	none
O=C(NC1CCCC1)c1ccc(CSCc2ccccc2F)o1	KB-V1 cytotox 14.6µM
COc1ccccc1CNc1nc(NCc2ccc3occc3c2)c2sccc2n1	HT1080 IDH1KD tx inconclusive, HT1080-NT tox 16.4µM (no result: MCF10A rerep, SW480 rereplic)
COc1ccc(C2CC(c3ccc4ccccc4c3)=NN2C(=O)CNC2CCCCC2)cc1 (stereo not given)	MCF10A rerep inconclusive, HT1080 IDH1KD tx inconclusive, HT1080-NT tox 23µM, KB-V1 cytotox inconclusive, SW480 rereplic inconclusive
COc1cc2nc(N3CCCN(C)CC3)nc(NC3CCOCC3)c2cc1OC	none (no result: MCF10A rerep, KB-V1 cytotox, SW480 rereplic, KB-3-1 tox)
CCCCn1nnnc1C1(C)CCC(=O)N1CCCn1ccnc1 (stereo not given)	HT1080 IDH1KD tx inconclusive, HT1080-NT tox inconclusive, KB-3-1 tox 13µM (no result: MCF10A rerep, SW480 rereplic)
COc1ccc(CNC(=O)C2Cc3c(-c4ccccc4Oc4ccccc4)ccnc3O2)cc1OC (stereo not given)	HT1080-NT tox inconclusive, KB-V1 cytotox 15µM, KB-3-1 tox inconclusive (no result: MCF10A rerep, SW480 rereplic)
COc1cc(/C=C/C(=O)c2ccc([N+](=O)[O-])o2)ccc1O	MCF10A rerep inconclusive, HT1080 IDH1KD tx inconclusive, HT1080-NT tox 18µM, SW480 rereplic 0.058µM
CC1CCC(C(=O)NC(C(=O)NCc2cccnc2)C(C)C)CC1 (stereo not given)	KB-V1 cytotox 20.6µM
Cc1nc2ccccc2c(=O)n1/N=C/c1ccc(O)c(O)c1O	none
Cc1cccc(-c2nc3ccccc3n2Cc2ccccc2)c1	none (no result: MCF10A rerep, HT1080 IDH1KD tx, HT1080-NT tox, SW480 rereplic)
COc1ccc(CN2C(=O)C(CC(=O)NCCCN(C)C)CC(C(=O)N(C)C)=C2C)cc1 (stereo not given)	none (no result: MCF10A rerep, SW480 rereplic)
O=C(Nc1nc(-c2ccc(S(=O)(=O)N3CCCCCC3)cc2)cs1)c1ccccc1	none
CCc1ccc2[nH]c(=O)c(CN(Cc3ccccc3)Cc3nnnn3C(C)(C)C)cc2c1	KB-3-1 tox inconclusive (no result: MCF10A rerep, HT1080 IDH1KD tx, HT1080-NT tox, SW480 rereplic)
O=C(Nc1ccccc1OCc1ccccc1)c1ccccc1Br	MCF10A rerep 0.58µM, KB-V1 cytotox inconclusive, SW480 rereplic inconclusive
